Data: PubChem BioAssay
For part of these data: Results with a measured potency or affinity are listed apart. The source made the active and inactive calls. Unless noted, how the calls were made is not given here.

Tests used:
[1] = antimalarial activity against Dd2 strain (AID 2302;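 active means growth inhibition above 50% at the single 2 µM test dose, taken to imply half-maximal potency below 2 µM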;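 further: 0% = DMSO untreated growth and 100% = chloroquine plus artemisinin killed control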); conditions: P. falciparum Dd2 in RBCs, LDH growth readout, 72 h; at 2 µM; hits give high values
[2] = HepG2 cytotoxicity, primary screen, cytotoxicity control for P. falciparum antimalarial project, cell-based, ATP luminescence (AID 2303;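 active means inhibition above 50%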;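 further: 0% = DMSO wells and 100% = digitonin-killed cells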); conditions: HepG2 viability, 24-48 h, at 10 µM, hits give high values
[3] = biological target: L-lactate dehydrogenase (Plasmodium falciparum (isolate CDC / Honduras)) (UniProt Q27743); experiment: PfLDH activity inhibition – cell lysate, 3D7 strain, counter-screen for P. falciparum growth inhibition project (AID 2304);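 further: 0% = vehicle and 100% = reference inhibitor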; conditions: P. falciparum 3D7 crude extract, LDH APAD/NBT absorbance; at 2 µM; hits give high values
[4] = inhibition of 3D7 malaria parasite growth – strain 3D7 (AID 2306);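 further: 0% = DMSO wells and 100% = chloroquine plus artemisinin control wells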; conditions: P. falciparum 3D7 erythrocytic growth, LDH absorbance, 72 h; at 2 µM; hits give high values
[5] = biological target: Calcium-dependent protein kinase 1 (Plasmodium falciparum (isolate 3D7)) (UniProt P62344); experiment: PfCDPK1 kinase inhibitors, biochemical, TCAMS library (AID 1159585; cut-off not given, nearly all actives have IC50 up to about 0.98 µM;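 further: inhibitors leave more ATP so luminescence rises with inhibition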); conditions: recombinant PfCDPK1, Kinase-Glo ATP depletion luminescence
[6] = biological target: Plasmodium falciparum protein kinase 6 (PK6, PF3D7_1337100) (UniProt Q8IDW1); experiment: PfPK6 kinase inhibitors, biochemical, TCAMS library (AID 1159586); conditions: recombinant PfPK6, Kinase-Glo ATP depletion luminescence
[7] = biological target: Protein kinase 7 (PK7), Plasmodium falciparum 3D7 (PF3D7_0213400) (UniProt Q7YTF7); experiment: inhibition of Plasmodium PK7 catalytic activity – biochemical, TCAMS antimalarial set, Kinase-Glo luminescence (AID 1159587); conditions: recombinant PfPK7, Kinase-Glo ATP depletion luminescence
[8] = biological target: Calcium-dependent protein kinase 4 (Plasmodium falciparum (isolate 3D7)) (UniProt Q8IBS5); experiment: PfCDPK4 kinase inhibitors, biochemical, TCAMS library (AID 1159588; cut-off not given, nearly all actives have IC50 up to about 0.91 µM); conditions: recombinant PfCDPK4, Kinase-Glo ATP depletion luminescence
Chain of Calcium-dependent protein kinase 4 (Plasmodium falciparum (isolate 3D7)) (Q8IBS5 whole entry, looked up): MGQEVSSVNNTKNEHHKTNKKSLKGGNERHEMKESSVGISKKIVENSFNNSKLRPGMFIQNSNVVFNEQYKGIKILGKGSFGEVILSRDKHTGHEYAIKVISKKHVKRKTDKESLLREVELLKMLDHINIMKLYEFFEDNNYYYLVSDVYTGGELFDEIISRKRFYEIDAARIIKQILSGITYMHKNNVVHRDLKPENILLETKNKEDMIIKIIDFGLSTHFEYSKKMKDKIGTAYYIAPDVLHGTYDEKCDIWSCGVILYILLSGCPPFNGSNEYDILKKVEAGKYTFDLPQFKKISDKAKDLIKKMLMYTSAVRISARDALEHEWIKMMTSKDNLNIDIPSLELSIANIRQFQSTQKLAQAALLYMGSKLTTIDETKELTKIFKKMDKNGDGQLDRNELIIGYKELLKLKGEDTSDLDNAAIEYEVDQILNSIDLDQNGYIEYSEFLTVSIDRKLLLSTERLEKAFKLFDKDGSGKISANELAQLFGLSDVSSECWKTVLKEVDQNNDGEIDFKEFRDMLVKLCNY

Chain of Plasmodium falciparum protein kinase 6 (PK6, PF3D7_1337100) (Q8IDW1 1-305): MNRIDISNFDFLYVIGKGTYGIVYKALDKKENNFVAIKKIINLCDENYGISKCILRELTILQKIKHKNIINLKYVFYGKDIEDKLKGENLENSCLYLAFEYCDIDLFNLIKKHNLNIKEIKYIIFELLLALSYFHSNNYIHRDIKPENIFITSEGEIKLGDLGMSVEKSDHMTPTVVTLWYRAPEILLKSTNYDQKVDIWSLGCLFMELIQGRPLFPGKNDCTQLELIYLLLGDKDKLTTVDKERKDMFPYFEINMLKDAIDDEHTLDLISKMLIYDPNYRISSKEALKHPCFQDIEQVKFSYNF
Chain of L-lactate dehydrogenase (Plasmodium falciparum (isolate CDC / Honduras)) (Q27743 whole entry, looked up): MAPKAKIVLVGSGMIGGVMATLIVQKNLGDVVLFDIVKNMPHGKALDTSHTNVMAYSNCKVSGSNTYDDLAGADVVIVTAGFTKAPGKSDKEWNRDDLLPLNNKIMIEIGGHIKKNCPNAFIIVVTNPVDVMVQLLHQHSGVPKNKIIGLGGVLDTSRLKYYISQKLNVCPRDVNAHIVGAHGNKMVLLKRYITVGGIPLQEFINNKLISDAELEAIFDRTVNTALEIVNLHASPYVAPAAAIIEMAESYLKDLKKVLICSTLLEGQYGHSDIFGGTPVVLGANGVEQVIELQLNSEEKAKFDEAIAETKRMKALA
Chain of Calcium-dependent protein kinase 1 (Plasmodium falciparum (isolate 3D7)) (P62344 whole entry, looked up): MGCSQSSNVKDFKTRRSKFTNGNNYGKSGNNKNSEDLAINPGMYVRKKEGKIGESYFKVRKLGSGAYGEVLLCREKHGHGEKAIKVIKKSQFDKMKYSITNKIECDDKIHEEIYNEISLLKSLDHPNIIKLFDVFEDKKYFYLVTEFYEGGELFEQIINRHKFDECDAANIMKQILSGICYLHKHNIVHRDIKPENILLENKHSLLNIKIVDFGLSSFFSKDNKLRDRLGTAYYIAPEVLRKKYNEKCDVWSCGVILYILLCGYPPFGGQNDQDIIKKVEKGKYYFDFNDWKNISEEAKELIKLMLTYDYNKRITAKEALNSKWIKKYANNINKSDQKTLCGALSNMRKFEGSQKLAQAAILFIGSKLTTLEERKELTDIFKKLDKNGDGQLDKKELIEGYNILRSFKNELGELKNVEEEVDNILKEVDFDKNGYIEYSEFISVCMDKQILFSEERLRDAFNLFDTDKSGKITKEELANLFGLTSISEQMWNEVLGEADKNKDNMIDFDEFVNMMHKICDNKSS
Chain of Protein kinase 7 (PK7), Plasmodium falciparum 3D7 (PF3D7_0213400) (Q7YTF7 1-343): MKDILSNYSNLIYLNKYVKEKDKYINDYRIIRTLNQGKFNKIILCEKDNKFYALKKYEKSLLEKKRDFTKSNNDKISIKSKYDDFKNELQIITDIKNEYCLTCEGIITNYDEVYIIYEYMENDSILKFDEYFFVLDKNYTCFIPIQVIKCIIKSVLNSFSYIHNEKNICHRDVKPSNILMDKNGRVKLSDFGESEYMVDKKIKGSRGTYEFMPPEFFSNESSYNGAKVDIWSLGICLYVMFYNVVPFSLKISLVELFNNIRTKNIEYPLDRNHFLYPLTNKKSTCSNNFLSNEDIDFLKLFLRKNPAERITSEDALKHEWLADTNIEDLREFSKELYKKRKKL

O=C(c1cnn(-c2ccccc2)c1C(F)(F)F)N1CCN(c2ccnc3cc(Cl)ccc23)CC1
inactive: inhibition [2] 34% | inhibition [3] 6% | outcome [5] | outcome [6] | outcome [7] | outcome [8]
active: growth inhibition [1] 94% | growth inhibition [4] 89%

Cc1cc(C)n2nc(C(=O)Nc3cc(C(F)(F)F)ccc3N3CCOCC3)nc2n1
inactive: inhibition [2] 2% | inhibition [3] -3% | outcome [5] | outcome [6] | outcome [7] | outcome [8]
active: growth inhibition [1] 91% | growth inhibition [4] 94%

Fc1cccc(COc2ccc(Nc3ncnc4sc(C#CCNC5CCCC5)cc34)cc2Cl)c1
active: growth inhibition [1] 78% | growth inhibition [4] 100%
inactive: inhibition [2] 3% | inhibition [3] 3% | outcome [5] | outcome [6] | outcome [7] | outcome [8]

CC1(C)N=C(N)N=C(N)N1c1cc(Cl)c(Cl)c(Cl)c1
inactive: growth inhibition [1] 31% | inhibition [3] -7% | outcome [5] | outcome [6] | outcome [7] | outcome [8]
active: inhibition [2] 68% | growth inhibition [4] 93%

Oc1ccc(CCNc2nc(NCCOc3ccccc3-c3ccccc3)nc(N3CCNCC3)n2)cc1
active: growth inhibition [4] 93%
inactive: growth inhibition [1] 17% | inhibition [2] 22% | inhibition [3] -1% | outcome [5] | outcome [6] | outcome [7] | outcome [8]

CN1CCC(NCc2ccc(-c3ccc(S(=O)(=O)NCc4ccccc4)s3)cc2)CC1
active: growth inhibition [1] 95% | inhibition [2] 77% | growth inhibition [4] 99%
inactive: inhibition [3] -3% | outcome [5] | outcome [6] | outcome [7] | outcome [8]

CN(C)C(=O)c1cccc(COc2ccc(N3C(N)=NC(N)=NC3(C)C)cc2Cl)c1
inactive: inhibition [3] 1% | outcome [5] | outcome [6] | outcome [7] | outcome [8]

O=C(CCCCCNC(=O)c1ccc(O)c(-c2cccc(C(F)(F)F)c2)c1)NCCN1CCCCC1
active: growth inhibition [4] 99%
inactive: growth inhibition [1] 0% | inhibition [2] -5% | inhibition [3] 4% | outcome [5] | outcome [6] | outcome [7] | outcome [8]

C[C@H](Cc1ccc(C[C@@H](C)NC[C@H](O)c2cccc(Cl)c2)cc1)NC[C@H](O)COc1ccccc1
inactive: inhibition [3] -2% | outcome [5] | outcome [6] | outcome [7] | outcome [8]
active: growth inhibition [1] 60% | inhibition [2] 99% | growth inhibition [4] 96%

CCCCCC(C)(C)NC[C@@H](O)[C@H](Cc1ccccc1)NC(=O)c1cc(NCC)cc(N2CCCC2=O)c1
active: growth inhibition [1] 97% | growth inhibition [4] 99%
inactive: inhibition [2] 9% | inhibition [3] -5% | outcome [5] | outcome [6] | outcome [7] | outcome [8]

COc1ccc(NC(=O)C2c3ccccc3C(=O)N(C3CCCC3)C2c2cccs2)cc1OC (configuration not stated)
inactive: inhibition [2] -5% | inhibition [3] -2% | outcome [5] | outcome [6] | outcome [7] | outcome [8]
active: growth inhibition [1] 96% | growth inhibition [4] 90%

N=c1n(Cc2ccccc2)c2ccccc2n1CC(O)c1ccc(Cl)c(Cl)c1 (configuration not stated)
inactive: inhibition [2] 40% | inhibition [3] 4% | outcome [5] | outcome [6] | outcome [7] | outcome [8]
active: growth inhibition [1] 98% | growth inhibition [4] 95%

CN1CCN(CC(=O)Nc2ccc(-c3ccc(-c4nc5ccccc5[nH]4)cc3)cc2)CC1
inactive: inhibition [2] 18% | inhibition [3] -1% | outcome [5] | outcome [6] | outcome [7] | outcome [8]
active: growth inhibition [1] 80% | growth inhibition [4] 98%

Cc1cc(NN=CC=Cc2ccccc2)c2ccc(F)cc2n1
inactive: growth inhibition [1] 30% | inhibition [2] 14% | inhibition [3] -3% | outcome [5] | outcome [6] | outcome [7] | outcome [8]
active: growth inhibition [4] 100%

COc1ccc(Nc2nccc(N3CCC(NC(=O)c4cc5ccccc5s4)C3)n2)cc1 (configuration not stated)
inactive: inhibition [2] 1% | inhibition [3] 4% | outcome [5] | outcome [6] | outcome [7] | outcome [8]
active: growth inhibition [1] 86% | growth inhibition [4] 99%
